The structures appear in SMILES notation. Records with an inconclusive call do not appear. A call without a number means that no potency is given here. The source made the active and inactive calls. Calls come from the whole dose curve.

The test in a line: qHTS assay for small molecule disruptors of the mitochondrial membrane potential - cell viability (AID 720634).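 Note: human HepG2 liver cancer cells; nearly all actives have a fitted effect of over 20% in size.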 Conditions: HepG2 viability, ATP luminescence (CellTiter-Glo), 1 h; series mostly up to 83.2 µM. The text has this: U.S. Tox21 Program National Center for Advancing Translational Sciences [NCATS] NIH Chemical Genomics Center [NCGC] U.S. Environmental Protection Agency [EPA] National Institutes of Environmental Health Sciences [NIEHS] National Toxicology Program [NTP] U.S. Food and Drug Administration [FDA] Tox21 Assay Overview: Mitochondrial membrane potential (MMP), one of the parameters for mitochondrial function, is generated by mitochondrial electron transport chain that creates an electrochemical gradient by a series of redox reactions. This gradient drives the synthesis of ATP, a crucial molecule for various cellular processes. Measuring MMP in living cells is commonly used to assess the effect of chemicals on mitochondrial function; decreases in MMP can be detected using lipophilic cationic fluorescent dyes. […] The dye accumulates in the mitochondria of healthy cells as aggregates, with red fluorescence. The mitochondrial potential decreases and the dye could not accumulate in the mitochondria and remains in the cytoplasm in monomers, with green fluorescence. In addition to the mitochondrial potential assay, these cells were also used to test the cytotoxicity by determining the cell viability in the culture based on the quantitation of ATP present. The cytotoxicity was measured in the same assay well of MMP assay.
Tox21 Assay Protocol Summary: 2,000 HepG2 cells in 5 uL/well were dispensed into black, clear-bottom 1536-well plates using a Multidrop Combi (Thermo Scientific) dispenser. The assay plates were incubated for an overnight at 37 C to allow cells to attach to the wells, followed by the transfer of 23 nL compound or DMSO vehicle by a pin tool (Kalypsys). The plates were incubated for 1 hr at 37 C and 5% CO2, followed by the addition of 5 uL of 2X m-MPI dye into each well using Flying Reagent Dispenser (Aurora Discovery) and then CellTiter-Glo reagent was added at 4 uL/well and incubated 30 min at room temperature. Then luminescence intensity was quantified on a ViewLux CCD-based plate reader.
In general terms: In qHTS, concentration-response curves come from the screen itself.
For `C=C(C)CN(CC)c1c([N+](=O)[O-])cc(C(F)(F)F)cc1[N+](=O)[O-]`, the Potency result is “inactive”.
On to `CC(=O)[C@H]1CC[C@H]2[C@@H]3CC[C@H]4C[C@H](O)CC[C@]4(C)[C@H]3C(=O)C[C@]12C`, for which the Potency result is “inactive”.
Consider `O=[N+]([O-])c1cccc2cccnc12`, for which the Potency entry is “inactive”.
The result for `OC(Cn1cncn1)(c1ccc(F)cc1)c1ccccc1F` (stereo not given) reads “inactive”; that for `CCCCN(CCCCO)N=O`, “inactive”; that for `CCOC(=O)N(C)C(=O)CSP(=S)(OCC)OCC`, “inactive”.
The result for `CCc1cc2c(s1)-n1c(C)nnc1CN=C2c1ccccc1Cl` reads “inactive”; that for `N#CCBr`, “inactive”.
Regarding `O=C(Nc1ccccc1)c1ccccc1I`, the Potency result is “inactive”.
For `COC(C)(C)C`, the Potency result is “inactive”.
For `C#C[C@]1(O)C=C[C@H]2[C@@H]3CCC4=CC(=O)CC[C@@H]4[C@H]3CC[C@@]21CC`, the Potency entry was “inactive”.
For `CC(=O)CCc1ccc2c(c1)OCO2` the value was “inactive”; for `CC(N)=S`, “inactive”.
For `CCCCCCI` the value was “inactive”; for `NC(=S)C(N)=S`, “inactive”; for `CC(C)CC(N(C)C)C1(c2ccc(Cl)cc2)CCC1` (stereo not given), “inactive”.
The result for `Fc1ccc(C2(Cn3cncn3)OC2c2ccccc2Cl)cc1` (stereo not given) reads “inactive”; that for `CCOC(=O)NC(=S)Nc1ccccc1NC(=S)NC(=O)OCC`, “inactive”; that for `Nc1n[nH]c(N)n1`, “inactive”.
For `ClC(Cl)C(Cl)Cl`, the Potency result is “inactive”.
The result for `O=[N+]([O-])c1cccc(O)c1` reads “inactive”; that for `O=[N+]([O-])c1ccc2c3c(cccc13)CC2`, “inactive”.
For `O=[N+]([O-])c1cccc2c([N+](=O)[O-])cccc12` the value was “inactive”; for `CC(=O)Nc1cc([As](=O)(O)O)ccc1O`, “inactive”.
For `OCCBr` the value was “inactive”; for `CC(C=O)Cc1ccc2c(c1)OCO2` (stereo not given), “inactive”.
Regarding `COc1cc(C[C@@H](C)N)c(OC)cc1C`, the Potency result was “inactive”.
The result for `O=NN1CCN(N=O)CC1` reads “inactive”; that for `O=C(O)c1ccc2[nH]cc(CCCCN3CC=C(c4ccccc4)CC3)c2c1`, “inactive”; that for `C[N+](=O)[O-]`, “inactive”.
The result for `c1cc[c]([Hg][c]2ccccc2)cc1` reads “inactive”; that for `CCOP(=S)(OCC)Oc1nc(Cl)n(C(C)C)n1`, “inactive”; that for `Cc1ncc2n1-c1ccc(Cl)cc1C(c1ccccc1F)=NC2`, “inactive”.
As to `CCOc1nc(C(Cl)(Cl)Cl)ns1`, the Potency entry was “inactive”.
On to `CCCCC(=O)Cl`, for which the Potency result was “inactive”.
For `COC(=O)c1ccccc1S(=O)(=O)NC(=O)N(C)c1nc(C)nc(OC)n1` the value was “inactive”.
For `Cc1ncsc1CCCl` the value was “inactive”; for `CC(=O)C(Cl)Cl`, “inactive”; for `CCC/C(=N\OCC)C1=C(O)CC(CC(C)SCC)CC1=O` (stereo not given), “inactive”.
The result for `CC(Oc1ccc(Oc2ncc(C(F)(F)F)cc2Cl)cc1)C(=O)O` (stereo not given) reads “inactive”.

Source of the values: PubChem BioAssay (Tox21).
